# Source: PubChem BioAssay (Tox21)
# Inconclusive results are not listed. The source made the active and inactive calls. The call rests on the fitted dose curve; in most records, active means well fitted activation curve with a large enough effect in the signal ratio in the repeat runs (not every such curve was filed as active); inconclusive means weak or mixed curves; inactive means flat fitted curve, though single readings scatter; the % refers to the signal ratio.
# Test: qHTS assay to identify small molecule agonists of the hypoxia (HIF-1) signaling pathway (AID 1224846)
# Details: HRE-bla ME-180 cells, beta-lactamase ratio, 17 h; series mostly up to 76.8 µM; activation: at the top concentration
# Text: U.S. Tox21 Program National Center for Advancing Translational Sciences [NCATS] NIH Chemical Genomics Center [NCGC] U.S. Environmental Protection Agency [EPA] National Institutes of Environmental Health Sciences [NIEHS] National Toxicology Program [NTP] U.S. Food and Drug Administration [FDA] Tox21 Assay Overview: Hypoxia-inducible factor-1 (HIF-1) is the major hypoxia-regulated transcription factor that controls cellular responses to low oxygen concentration. HIF-1 is composed of two subunits: hypoxia responsive HIF-1-alpha and constitutively expressed HIF-1-beta, which is also known as aryl hydrocarbon receptor nuclear translocator. During hypoxic conditions, HIF-1-alpha heterodimerizes with HIF-1-beta and translocates into the nucleus where the HIF-1 complex binds to the hypoxia-response element (HRE) and activates expression of target genes such as VEGF (vascular endothelial growth factor). The HIF-1 pathway is essential to normal growth and development, and is involved in the pathophysiology of cancer, inflammation, and ischemia. Using a beta-lactamase reporter-gene under control of the hypoxia response element, a cell-based assay [CellSensor(TM) HRE-bla ME-180 from Life Technologies, Carlsbad, CA] was used to measure hypoxia-induced signaling. Tox21 10K library compounds were measured for their ability to induce the reporter gene activity.
# Tox21 Assay Protocol Summary: HRE-bla ME-180 cells were dispensed at 2,000 cells per well in 6 uL of assay medium containing 0.5% dialyzed FBS into black wall/clear-bottom 1536-well plates using a Multidrop Combi (Thermo Scientific, Waltham, MA) dispenser. After the assay plates were incubated at 37C and 5% CO2 for 5 hrs, 23 nL of compounds dissolved in DMSO, positive controls or DMSO only was transferred to each well of the assay plate using a Pintool station (Kalypsys, San Diego, CA). The assay plates were incubated at 37C and 5% CO2 for 17 hrs. One uL of LiveBLAzerTM B/G FRET substrate (CCF4-AM) (Life Technologies) was added to each well using a Flying Reagent Dispenser (Aurora Discovery, San Diego, CA).
# On the % scale 0 is the no-effect control and ±100 the full control effect.
row,Structure (SMILES),activation
1,CC(C)=CC1CC(C)CCO1 (stereo not given),-0.365% (inactive)
2,CCCCCCCCCCCCCCCCCO,-0.342% [at 15.8 µM] (inactive)
3,CCOCN(C(=O)CS(=O)(=O)O)c1c(C)cccc1CC,0.165% (inactive)
4,c1ccc2c(c1)CCC2,-0.795% (inactive)
5,CC1CCCCN1CCCOC(=O)c1ccc(OC2CCCCC2)cc1 (stereo not given),2.34% [at 35.5 µM] (inactive)
6,CCc1ccc(C)nc1,-0.475% (inactive)
7,OCCCS,0.361% (inactive)
8,CC(C)=CCCC(C)CCOC(=O)C(C)C (stereo not given),-0.124% (inactive)
9,O=S(=O)(O)c1cc(S(=O)(=O)O)c2ccc3c(S(=O)(=O)O)cc(S(=O)(=O)O)c4ccc1c2c43,-0.0206% [at 15.8 µM] (inactive)
10,COc1cccc(O)c1,-1.08% (inactive)
11,CC(=O)O[C@@H]1C[C@@H]2CC[C@@]1(C)C2(C)C,-0.341% (inactive)
12,CCc1c(C(=O)O)c(=O)cnn1-c1ccc(Cl)cc1,-1.57% (inactive)
13,CCC(=O)OCCc1ccccc1,-0.675% (inactive)
14,Cc1cccc(C)n1,0.165% (inactive)
15,O=C=NCc1cccc(CN=C=O)c1,-0.762% [at 15.8 µM] (inactive)
16,COc1ccc2sc(C(=O)Nc3nnn[nH]3)c(OC(C)C)c2c1,4.39% (inactive)
17,C(=C/c1ccccc1)/c1ccccc1,-0.0448% (inactive)
18,Clc1nc2ccccc2s1,0.31% (inactive)
19,Cc1cccc(Br)c1,5.44% (inactive)
20,CN(C)CCCN1c2ccccc2Sc2ccc(C(F)(F)F)cc21,1.65% [at 35.5 µM] (inactive)

row,Structure (SMILES),activation
1,CCc1c(Br)c(Br)c(Br)c(Br)c1Br,-1.17% (inactive)
2,CCOCOCC,-0.138% (inactive)
3,Cc1cn[nH]c1,-1.43% [at 35.5 µM] (inactive)
4,Cc1ccc(CCn2c3c(c4cc(Cl)ccc42)CN(C)CC3)cn1,1.17% [at 35.5 µM] (inactive)
5,Oc1ccc(-c2ccc(O)cc2)cc1,-1.05% (inactive)
6,COc1cccc(CCc2ccccc2OCC(CN(C)C)OC(=O)CCC(=O)O)c1 (stereo not given),-1.12% [at 35.5 µM] (inactive)
7,CCN(CC)c1cccc(C)c1,-0.0815% (inactive)
8,COc1ccccc1C=O,0.175% (inactive)
9,C/C=C/C(=O)C1=C(C)CCCC1(C)C,-0.676% (inactive)
10,Cc1occc1SSc1ccoc1C,-1.06% (inactive)
11,CC(C)OC(=O)c1cc(C(=O)OC(C)C)cc([N+](=O)[O-])c1,4.98% (inactive)
12,CS(C)(=O)=O,1.13% (inactive)
13,Cc1nc(Nc2ncc(C(=O)Nc3c(C)cccc3Cl)s2)cc(N2CCN(CCO)CC2)n1,1.04% [at 35.5 µM] (inactive)
14,NC(=O)C(=O)N/N=C/c1ccc([N+](=O)[O-])o1,0.827% [at 35.5 µM] (inactive)
15,CCCCCCCC(C)=O,-0.196% (inactive)
16,CC(=O)C=O,-0.366% (inactive)
17,CCCCCCCCCCCCCCCC,-1.34% (inactive)
18,CCC(C)C(=O)OC (stereo not given),0.227% (inactive)
19,C=CC(C)C#N (stereo not given),0.213% (inactive)
20,NC(=O)c1ccccc1N,-0.344% (inactive)
